Experimental data reported in PubChem BioAssay AID759 (NMMLSC, 2007).
Among all 190,000 compounds or so, about 270 (0.14%) were called active. Another 2% or so got no clear call; they are omitted.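 The calls were made as follows: active = GTP binding activity at least 20% away from the 100% baseline, either lowered as inhibitor or raised as activator; inconclusive = flagged as likely green fluorescent, judged across all proteins in the well; inactive = the rest.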 The sample as a whole holds a higher share of actives than the screen did.

biological target: GTPase HRas (Homo sapiens) (UniProt P01112); test: modulators of GTP binding to HRas wildtype, primary screen, biochemical, bead-based flow cytometry, multiplex (AID 759); settings: GST-Ras wt beads, Bodipy-FL-GTP binding, at 10 µM, actives lie on both sides;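 also: 0% = unlabeled GTP competition control and 100% = no-compound control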
Sequence (P01112 whole entry, looked up): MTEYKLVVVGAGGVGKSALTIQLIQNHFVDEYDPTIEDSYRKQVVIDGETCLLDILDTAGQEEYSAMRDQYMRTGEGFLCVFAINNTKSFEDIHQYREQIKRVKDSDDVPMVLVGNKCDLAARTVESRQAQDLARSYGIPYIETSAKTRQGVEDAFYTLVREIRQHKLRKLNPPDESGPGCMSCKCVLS

GTP binding activity, active:
O=C(Nc1ccccc1F)c1ccccc1-c1ccccc1 76%
COc1ccc(/C=N/Nc2ncnc3sc4c(c23)CCCC4)cc1O 71%
COc1ccc(S(=O)(=O)N2CCOCC2)cc1C(=O)Nc1nc2ccccc2s1 75%

GTP binding activity, inactive:
COc1cc(N/C=C2\CC(=O)NC(C)=C2C#N)cc(OC)c1OC 102%
O=C(Nc1ccc(Br)cn1)c1ccc([N+](=O)[O-])o1 98%
COc1ccc(OCC(=O)NNC(=O)c2cccc(C)c2)cc1 97%
O=C(Nc1ccc(-c2ccc3nncn3n2)cc1)C1CCCCC1 99%
CC1(C)CC(=O)C(CC(=O)N2CCC(Cc3ccccc3)CC2)C(=O)C1 96%
CCCCNC(=O)Nc1c(C)cc(SC#N)cc1C 95%
Cc1ccc(NC(=O)CSc2nc(CSc3ccc(C)cc3)cc(=O)[nH]2)cc1 95%
C=CCOCCN(C)C1=NS(=O)(=O)c2ccccc21 100%
Nn1c(SCC(=O)Nc2nccs2)nncc1=O 96%
O=C(CNCc1ccc(Cl)cc1)Nc1cccc(C(=O)O)c1 95%
Cc1ccc(CC(=O)Nc2cccc(C#N)c2)cc1 98%
Cc1nn(CC#N)c(=O)n1N(C)c1ncc(C(F)(F)F)cc1Cl 99%
CCOCCCNCc1ccc(OCc2ccc(F)cc2)c(OC)c1 97%
O=C1CC(c2c(F)cccc2Cl)C(n2cncn2)C(O)=C1C1NCCc2ccccc21 (centres undefined) 94%
Cc1cc(C)nc(NNC2=CC(=O)CC(C)(C)C2)n1 99%
O=C(NCc1ccncc1)C(=O)NCc1ccco1 97%
O=C(COc1ccccc1Cl)Nc1ccc(C(=O)c2ccc(C(=O)O)cc2)cc1 100%
COc1ccc(S(=O)(=O)Nc2cccnc2)c(Cl)c1Cl 93%
O=C(CCN1CCCCC1)N=Nc1c(O)[nH]c2ccccc12 98%
CCOC(=O)C1(CCOC)CCN(Cc2ccc(C(=O)OC)cc2)CC1 98%
Cc1cccc(C(=O)Nc2ccc3c(c2)C(=O)N(CC(C)C)C3=O)c1 96%
O=C(Nc1cccc(Cl)c1)c1cc([N+](=O)[O-])ccc1N1CCN(CCO)CC1 97%
COc1c(C)cc(C(=O)C2CCCN(S(=O)(=O)c3c(C)noc3C)C2)cc1C (centres undefined) 96%
CC(=O)N(CN1C(=O)C2C3C=CC(C3)C2C1=O)c1cccc(Cl)c1 (centres undefined) 93%
CNC(=O)NC(=O)CSc1nnc(-c2ccc(F)cc2)n1CC1CCCO1 (centres undefined) 97%
O=C(Nc1ccccc1C(=O)N1CCOCC1)c1ccc(CSc2ccccc2)cc1 100%
CCc1ccc(NC(=O)C(=O)N/N=C(\C)CC(=O)NCCOC)cc1 96%
CCOC(=O)C1CCCN(C(=O)/C=C/c2ccc(OC)cc2)C1 (centres undefined) 91%
CN(CC(=O)NC1CCCC1)S(=O)(=O)c1cnc[nH]1 104%
CN(/C(=N/S(=O)(=O)c1cccs1)c1ccccc1)c1ccc(O)cc1 88%
O=C(CC12CC3CC(CC(C3)C1)C2)NCc1ccco1 96%
COc1ccc(/C=C/CN2CCN(Cc3ccc(C)cc3)C(CCO)C2)cc1 (centres undefined) 105%
O=C(CN(C(=O)c1csnn1)c1cccc(F)c1)NCc1ccc(F)cc1 99%
O=C(Nc1ccc(N2CCOCC2)cc1)c1ccc2c(c1)OCO2 99%
C/C=N/NC(=O)CCCC(=O)N/N=C/C 103%
Cc1[nH]c2ccccc2c1-c1ccc(Cl)nn1 96%
CCc1ccc(CN2C(=O)c3ccccc3C2C(=O)NCC2CCCO2)cc1 (centres undefined) 96%
CCCCn1nc(C(=O)Nc2ccc(S(=O)(=O)Nc3ncccn3)cc2)c2ccccc2c1=O 98%
CCc1nnc(NC(=O)CSc2nc(SC)ns2)s1 99%
CCSc1sc(CC)cc1C=O 97%
COc1ncnc2sc3c(c12)CCCC3 103%
COc1cccc(NCCC(=O)c2cccc([N+](=O)[O-])c2)c1 97%
CN(C(=O)CSc1nncc2ccccc12)C1CCCCC1 96%
COc1ccc(/C=C(\C#N)C(=O)ONC2=NCCCCC2)cc1 97%
CCC(=O)OCCNc1nc(-c2ccccc2)nc2ccccc12 98%
O=C(CCN1C(=O)c2ccncc2C1=O)Nc1cc(F)ccc1F 92%
COC(=O)Cc1c(O)ccn(Cc2cccc(C(F)(F)F)c2)c1=O 96%
FC(F)(F)c1cccc(Cc2noc(CN3CCC(N4CCCCC4)CC3)n2)c1 104%
Cc1cc(OC(=O)c2ccccc2Cl)ccc1N1C(=O)CCC1=O 97%
C=CCN1C2CCCC1CC(NC(=S)Nc1cccc(OC)c1)C2 (centres undefined) 99%
O=C(CN1CCN(S(=O)(=O)/C=C/c2ccccc2)CC1)Nc1ccc(N2CCOCC2)cc1 99%
CSc1ccc(/C=N\NC(=O)CC(=O)NC(C)C)cc1 94%
C=CCOC(=O)C1=C(C)N=C2SCCC(=O)N2C1/C=C/c1ccccc1OC (centres undefined) 99%
C=CCNc1nc(Nc2ccc(Cl)cc2)nc(OC)n1 104%
COc1ccccc1NC(=O)COC(=O)Cc1ccc(S(=O)(=O)N2CCCCC2)s1 98%
O=C(COC(=O)c1cnc(Cl)c(Cl)c1)NCc1ccco1 97%
Cc1ccc(NC(=O)c2oc3ccccc3c2C)c([N+](=O)[O-])c1 101%
C=C(C)C1CC=C(C)/C(=N/NC(=O)CCCNc2cccc(C)c2)C1 (centres undefined) 96%
C=C(C)CNC(=S)N/N=C/c1ccccc1OCC(=O)O 95%
Nc1ccc(Cl)c(S(=O)(=O)Nc2ccccc2Cl)c1 98%
O=C(O)c1ccc2c3c(cccc13)C(=O)N(OS(=O)(=O)c1ccccc1)C2=O 84%
